# Measurements reported in ChEMBL document CHEMBL1157539, “Thousands of chemical starting points for antimalarial lead identification” (Nature, 2010).
# Values joined by “and” are separate entries in the source; they are usually repeats but may differ in a detail not shown here. Equal entries are not always repeated.
# System: Plasmodium falciparum
# Experiment: GSK_TCMDC: Inhibition of Plasmodium falciparum Dd2 in whole red blood cells, using parasite LDH activity as an index of growth. Test compounds present at 2uM
# Assay type: functional
row,Compound,Inhibition
1,COc1ccc(-c2nc(NC(=O)Cc3cccc(OC)c3)sc2C)cc1,77%
2,O=C(NCCCNc1nc2ccccc2[nH]1)c1cccc(OC(F)(F)F)c1,27%
3,COCCNCc1ccc(-c2cccc(CN(C(=O)NCCc3ccccc3)C3CCN(Cc4ccccc4)CC3)c2)cc1.O=C(O)C(F)(F)F,90%
4,COc1cc2nc(N3CCC(CNC(=O)c4ccc(-c5cccc(C#N)c5)cc4)CC3)nc(N)c2cc1OC,100%
5,CCC(C)NS(=O)(=O)c1ccc2nc(Nc3ccc(C)cc3)n(C3CCCCC3C)c2c1 (centres undefined),99%
6,COc1ccc2nccc([C@@H](O)CN3CCC(NCc4nc5c(cc4Cl)SCC(=O)N5)C(F)C3)c2c1.Cl (some centres undefined),94% and 100%
7,O=C(CCN(Cc1ccco1)c1nc(-c2ccc(F)cc2)nc2ccccc12)NC1CC1,54%
8,Cc1nc(N)nc(N)c1CCCOc1ccccc1Cl,5%
9,O=C(Nc1ccc(-c2nc3ccccc3[nH]2)cc1)c1ccc(S(=O)(=O)N2CCCCC2)cc1,6%
10,C(=NN=c1cc(-c2ccccc2)[nH]c2ccccc12)c1cccnc1,13%
11,O=C(Nc1ccc(OC2CCN(Cc3ccc(F)cc3)CC2)c(Cl)c1)c1ccoc1.O=C(O)C(F)(F)F,90%
12,O=C(Nc1ccc(Oc2ccccc2)cc1)N1CCC(CCN2CCC(c3c[nH]c4ccccc34)CC2)CC1,36%
13,Cc1cc(=NN=CC=Cc2ccccc2)c2ccccc2[nH]1,69%
14,CC(=O)Nc1cc(C(=O)Nc2cccc(-c3csc(-c4nc5ccccc5[nH]4)c3)c2)ccc1C,66%
